GLP-1R agonist: activates the human GLP-1 receptor; P43220; HEK293 GLP-1R CRE-luciferase, luminescence, 4-6 h; cells express a hypersensitive GLP-1R form; Potency, µM (top dose mostly 45.6 µM), most hits filed as activators; hit rate 0.007% among 380,000; AID 624172
Target sequence (P43220 whole entry, looked up): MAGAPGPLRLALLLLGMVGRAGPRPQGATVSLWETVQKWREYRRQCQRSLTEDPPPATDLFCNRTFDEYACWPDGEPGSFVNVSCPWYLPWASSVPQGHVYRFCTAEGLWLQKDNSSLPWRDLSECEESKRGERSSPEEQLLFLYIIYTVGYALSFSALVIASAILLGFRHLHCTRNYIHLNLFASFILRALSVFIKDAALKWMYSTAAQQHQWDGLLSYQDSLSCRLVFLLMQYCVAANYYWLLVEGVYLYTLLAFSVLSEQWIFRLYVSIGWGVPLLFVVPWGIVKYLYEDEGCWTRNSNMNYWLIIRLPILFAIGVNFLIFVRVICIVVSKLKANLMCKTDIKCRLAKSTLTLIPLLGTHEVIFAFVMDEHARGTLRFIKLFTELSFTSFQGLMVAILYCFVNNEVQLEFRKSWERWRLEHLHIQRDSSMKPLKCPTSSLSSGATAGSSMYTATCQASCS
GLP-1R inv ag: acts as inverse agonist at human GLP-1 receptor | P43220 | HEK293 GLP-1R CRE-luciferase, luminescence, 24 h; GLP-1R form is constitutively active | Potency, µM (highest dose often 38.3 µM), usual class: inhibitors | hit rate 1.6% among 410,000; further: nearly all actives have a fitted effect of over 55% in size
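HEK293 cells stably co-expressing a cAMP-responsive luciferase reporter and constitutively active GLP-1R were seeded, incubated 12 h, then exposed to compounds for 24 h at 37 C. Luminescence was read 12 min after detection reagent; inverse agonists lower signal.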
Mito fusion act: mitochondrial division inhibition or fusion activation; S. cerevisiae fusion-defective mutant growth rescue, CellTiterGlo 48 h; hit rate 0.23% among 320,000; Potency, µM (top dose mostly 46.1 µM), usual class: activators; further: nearly all actives have a fitted effect of over 45% in size
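Luminescent cell viability in 1536-well qHTS format served as the measure of rescued growth in ts fusion-mutant S. cerevisiae cultured on non-fermentable YPEG for 48 hours at 37C.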
HEK293 tox: cytotoxicity in counter-screen for GLP-1R inverse agonists. hit rate 0.13% among 410,000. Potency, µM (series often up to 38.3 µM), actives largely listed as inhibitors. HEK293 cAMP-luciferase reporter cells, luminescence, 24 h. AID 624418;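 further: loss of luciferase light is scored as toxicity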
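Seeding density was 200 cells/uL; after overnight-length (12 h) culture, 23 nL compounds went on for 24 h at 37 °C. Readout used a luciferase detection reagent, luminescence taken after 12 min at room temperature.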
BRCA1 expr up: increases BRCA1 expression; MCF7-BRCA1-FFLuc reporter, luminescence, 48 h; response scale: scaled: vehicle 0%, 10 µM genistein 100%; Potency, µM (highest dose often 46.1 µM), hits mostly activators; hit rate 1.1% among 380,000; AID 624202; further: nearly all actives have a fitted effect of over 80% in size
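48 h compound treatment of MCF7-BRCA1-FFLuc cells (phenol-red free MEM, 37 °C), then 15 min with luciferase substrate and luminescence imaging.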
A number is an active result; n = inactive; u = inconclusive; x = no result given; [ ] = another dose, or the depositor's remark. Sampled rows, rich in hits. Any-hit rate of the full collection: about 2.8%. The call rests on the fitted dose curve; in most records, active means well fitted curve in the direction sought with a large enough effect; inconclusive means small, poorly fitted or top-dose-only effect, or another doubt; inactive means no such curve, though single readings can be large; an effect the other way counts as inactive or inconclusive.

SMILES	GLP-1R agonist	GLP-1R inv ag	Mito fusion act	HEK293 tox	BRCA1 expr up
C/C(=N/NC(=O)Nc1ccccc1)c1ccc(C)cc1	n	n	n	n	n
CCOC(=O)c1[nH]c2ccc(OC)cc2c1C	n	n	n	n	n
Cc1snc(SCC(=O)c2ccc(F)cc2)c1C#N	n	n	n	n	8.9µM
C#CCn1c(S(=O)(=O)Cc2ccc(F)cc2)nc(-c2ccccc2)c1-c1ccccc1	n	5.6µM	n	n	n
CC(C)CC1NC(=O)N(CC(=O)Nc2ccc(OC(F)F)cc2)C1=O (configuration not stated)	n	n	n	n	n
COc1ccc(/C=C/C(=O)Nc2cccc(C(C)=O)c2)cc1	n	n	n	n[1.53 µM]	4.47µM
CCC(=O)N(CC)Cc1cc(=O)[nH]c2ccccc12	n	n	n	n	n
CC(C)(C)NC(=O)CN(Cc1cccs1)C(=O)CCC(=O)Nc1nccs1	n	n	n	n	n
O=[N+]([O-])CC(c1ccc(F)cc1)c1c[nH]c2ccccc12 (configuration not stated)	n	7.1µM	n	n	n
Cc1ccc(C(=O)OCC(=O)Nc2ccccc2C(F)(F)F)cc1S(=O)(=O)N1CCCCC1	n	10µM	n	n	n
CCOC(=O)C1=C(C)N(C[C@@H]2CC[C@@H](Cc3ccc4cc(OC)ccc4c3)O2)C(=O)NC1c1ccc(OC)cc1 (some centres not stated)	n	u	x	n	n
CCn1cnc2cc(NC(=O)c3cccs3)ccc21	n	n	n	n	13µM
COC(=O)c1cccc(NC(=O)CCc2cc(OC)c(OC)c(OC)c2)c1	n	n	n	n	n
O=C(CSc1nnc(-c2cccs2)o1)c1cccs1	n	n	n	n	n
COc1cc(Nc2ccccn2)cc(C(=O)Nc2cccc(C(F)(F)F)c2)c1	n	11µM	n	u	n
COc1cc(CN2CCCCC2)ccc1OCc1ccccc1	n	u	n	n	10µM
N#C/C(=C/c1ccc(N2CCCCC2)o1)c1cccc(F)c1	n	n	n	n	n
COc1cccc(CC(=O)Nc2cc(C(F)(F)F)ccc2N2CCCC2)c1	n	n	n	n	n
CCN(CC)c1ncnc2c1cnn2Cc1ccc(C)cc1	u	n	n	n	n
Cc1ccc(C)c(NC(=S)NCCSc2ccc(Cl)cc2)c1	n	u	n	u	n
CC1CCCN(C(=O)Cn2c(=O)n(CC3CCC(C(=O)NC(C)C)CC3)c(=O)c3sccc32)C1 (configuration not stated)	x	n	x	n	x
Cc1ccc(SCc2nc(-c3ccc(C(=O)NCC(C)c4ccccc4)cc3)oc2C)cc1 (configuration not stated)	x	4.5µM	x	n	x
CCn1c(SCC(=O)OC(C)C)nnc1-c1ccccc1	n	n	n	u	n
N#CCC(=O)N/N=C/c1cn(Cc2ccc(Cl)c(Cl)c2)c2ccccc12	n	1.3µM	n	u	n
O=C(c1ccccc1)c1cc([N+](=O)[O-])ccc1N1CCOCC1	u	u	n	11µM	n
SMILES	GLP-1R agonist	GLP-1R inv ag	Mito fusion act	HEK293 tox	BRCA1 expr up
CCOC(=O)c1ccc(N2C(=O)c3[nH]nc(-c4ccc(C)cc4)c3C2c2ccc(O)cc2)cc1 (configuration not stated)	n	u	x	u	n
Cc1ccc(C)c(CNC(=O)Nc2ccccc2)c1	n	u	n	n	7.08µM
O=C(c1ccc(Cl)cc1)c1cc([N+](=O)[O-])ccc1N1CCOCC1	n	u	n	u	n
Cn1nc(-c2ccccn2)nc2c(=O)n(C)c(=O)nc1-2	n	3.2µM	n	u	n
Cn1ccsc1=NC(=O)c1ccc(=O)[nH]c1	n	n	n	n	n
Cc1oc2cc(O)ccc2c(=O)c1Oc1ccccc1	n	n	n	n	n
COc1ccc(-c2nc3sc(CCNC(=O)C(=O)Nc4ccc(C)cc4C)c(C)n3n2)cc1	x	n	x	n	x
Nc1ccccc1-c1nc2ccccc2[nH]1	n	n	n	n	u
C(=NOCc1ccccc1)c1ccncc1	n	n	x	n	n
COc1ccc(S(=O)(=O)NC(CC(=O)NCCc2ccccc2)c2ccco2)cc1 (configuration not stated)	n	n	n	n	n
Cc1ccc(C(=O)Nn2cnc3ccccc3c2=O)cc1C	n	n	n	n	8.91µM
CCOc1ccc(-c2cn3c(n2)sc2cc(C(=O)NCCCN(CC)CC)ccc23)cc1	x	10µM	x	u	x
CNC(=O)COC(=O)c1ccc([N+](=O)[O-])cc1Cl	n	n	n	n	n
Cc1ccc(Cn2c(C(C)Nc3nc(-c4ccc(F)cc4)cs3)nc3cc(Cl)c(Cl)cc32)cc1 (configuration not stated)	n	11.2µM	x	n	n
Cc1cccc(NC(=O)c2ccc(Cl)c(S(=O)(=O)N3CCc4ccccc43)c2)n1	n	11.2µM	u	n	n
CCCCNC(=O)C1CCN(Cc2ccc(OCc3ccccc3)cc2)CC1	n	7.1µM	n	u	n
O=c1c2ccccc2nc(SCc2nc(-c3ccccc3)no2)n1-c1ccc(F)cc1	n	3.55µM	n	n	n
C=CCNC(=S)NNC(=O)CC12CC3CC(CC(C3)C1)C2	n	n	n	n	n
Cc1ccc(Nc2nc(-c3cccs3)cs2)nc1	n	3.5µM	n	n	n
COc1ccccc1/C=N\NC(=O)c1ccc(COc2ccc(C)c(C)c2)o1	n	n	x	n	5.62µM
S=C(NNc1cccc(Cl)c1)NC1CCCCC1	n	10µM	n	u	n
COc1ccc(-c2cnc3c(NC=O)cc(-c4ccc(C(=O)N5CCOCC5)cc4)cn23)cc1OC	u	n	x	n	n
Cn1c(C(=O)NCc2cccs2)cc2oc3ccccc3c21	n	n	n	n	13µM
O=C(NCc1cccnc1)c1ccc2c(c1)N(Cc1ccccc1)CCS2	n	u	n	n	n
CCc1nc2ccc(C(=O)NCCCN3CCN(c4ccc(F)cc4)CC3)cc2nc1CC	n	n	n	n	n
Cc1cc(C)cc(NC(=O)NCC(O)COc2ccc([N+](=O)[O-])cc2)c1 (configuration not stated)	n	8.9µM	n	n	n
CC(C)CCNC(=O)c1onc(CSc2ccc(Cl)cc2)c1C(=O)NCCC(C)C	n	10µM	n	n	n
Cn1c(=O)c2c(nc(NCCc3ccccc3)n2Cc2ccc(F)cc2)n(C)c1=O	n	n	n	n	n
COc1ccc2nc(NC(=O)C3CCN(C(=O)c4ccc(F)cc4)CC3)sc2c1	n	n	n	n	n

Screening data from PubChem.
